Assay outcomes as filed in PubChem.
Fam108B counter = Fam108B inhibition, counter-screen for RBBP9 inhibitors | 300,000 compounds, 0.33% hits | inhibition, % at 9.51 µM | recombinant Fam108B, FP-Rh probe fluorescence polarization;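 active = inhibition above the screen mean inhibition plus 3 SD, computed separately per campaign, cut at about 18% in these data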;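 note: inhibitors lower polarization as less probe binds the enzyme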
PP1 inh = PP1-alpha (human) inhibition in PP5 counter-screen | P62136 | purified PP1alpha, OMFP fluorescence | inhibition, % at 6.7 µM | 320,000 compounds, 0.9% hits;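 active = inhibition above the mean inhibition of all tested compounds plus 3 SD, computed separately for each screening campaign, cut at about 15% in these data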
LYPLA2 counter = LYPLA2 (human) inhibition in PME1 counter-screen; O95372; recombinant LYPLA2, FP-Rh probe fluorescence polarization; inhibition, % at 5.9 µM; 320,000 compounds, 0.38% hits; AID 2177;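 active = inhibition above the screen-wide mean plus 3 SD, limit set per campaign, cut at about 26% in these data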;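 note: 0% = LYPLA2 with DMSO and 100% = wells lacking LYPLA2 enzyme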
PME-1 inh = PME-1 (human) inhibition; Q9Y570; recombinant PME-1, FP-Rh probe fluorescence polarization; inhibition, % at 5.9 µM; 320,000 compounds, 0.53% hits; AID 2130;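 active = inhibition above the campaign mean of all compounds plus 3 SD, cut at about 26% in these data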;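 note: competitive labeling of PME-1 active site by serine hydrolase directed probe; 0% = PME-1 with DMSO and 100% = wells lacking PME-1 enzyme; inhibitors block probe labeling so polarization falls and inhibition rises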
Target sequence (Q9Y570 whole entry, looked up): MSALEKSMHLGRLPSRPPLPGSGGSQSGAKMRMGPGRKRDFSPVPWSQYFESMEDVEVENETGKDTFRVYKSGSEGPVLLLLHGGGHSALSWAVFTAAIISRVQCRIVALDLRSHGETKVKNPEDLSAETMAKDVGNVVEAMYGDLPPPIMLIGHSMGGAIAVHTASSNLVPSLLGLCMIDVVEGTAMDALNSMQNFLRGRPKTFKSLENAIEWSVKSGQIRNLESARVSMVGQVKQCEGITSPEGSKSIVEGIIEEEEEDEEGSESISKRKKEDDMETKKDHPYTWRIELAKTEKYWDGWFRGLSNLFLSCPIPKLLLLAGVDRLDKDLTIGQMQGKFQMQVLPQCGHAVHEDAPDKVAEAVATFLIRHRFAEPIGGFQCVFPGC
PP5 primary = blocks human protein phosphatase 5 activity; P53041; purified PP5c, OMFP substrate fluorescence; AID 1987; inhibition, % at 6.7 µM; 320,000 compounds, 0.18% hits;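 active = inhibition above the campaign's mean inhibition across all tested compounds plus 3 SD, cut at about 9.5% in these data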;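 note: 0% = DMSO only and 100% = 100 µM cantharidin control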
LYPLA1 inh = counter-screen for PME1 inhibitors: inhibitors of human LYPLA1; O75608; recombinant LYPLA1, FP-Rh probe fluorescence polarization; inhibition, % at 5.9 µM; 320,000 compounds, 0.16% hits;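 active = inhibition above the mean of all tested compounds plus 3 SD, set per campaign, cut at about 14% in these data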;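 note: inhibitors block serine hydrolase probe labeling of LYPLA1 so polarization falls; 0% = enzyme with DMSO and 100% = wells lacking LYPLA1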
PP1 inh confirm = human PP1 phosphatase inhibition, confirmation; shares compounds with PP1 inh; purified PP1alpha, OMFP substrate fluorescence; inhibition, % at 6.7 µM; 1,900 compounds, 52% hits;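 active = mean PP1 inhibition above a set limit taken from the earlier primary screen, cut at about 15% in these data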
PP5 inh counter = inhibits human PP5 phosphatase in PP1 counter-screen; shares compounds with PP1 inh; purified PP5c, OMFP fluorescence; inhibition, % at 6.7 µM; 1,900 compounds, 4% hits;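 active = mean PP5 inhibition over triplicate wells above about 9.5% taken from the earlier PP1 screen, limit read from the data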
Starred values were filed as active, the others as inactive; . = no result given. Only some compounds are listed: those with a hit (about 1.8% of all), similar ones and a draw of the others.

SMILES	Fam108B counter	PP1 inh	LYPLA2 counter	PME-1 inh	PP5 primary	LYPLA1 inh	PP1 inh confirm	PP5 inh counter
O=C(Nc1ccccc1Oc1cccnc1)C1CCCN(Cc2ccc(F)cc2)C1 (stereo unspecified)	4	50*	5	10	0	2	-2	-3
COc1ccc(OCC(=O)Nc2ccc3c(c2)nc(CCN2CCN(C)CC2)n3C)cc1	-2	-4	2	1	-1	0	.	.
O=C(NCC1CCCO1)c1nc(Cn2ccc([N+](=O)[O-])n2)no1 (stereo unspecified)	4	21*	6	3	5	1	-5	-5
Cc1ccc(S(=O)(=O)N2CCC(C(=O)OC(C)C(=O)N(C)c3ccccc3)CC2)cc1C (stereo unspecified)	.	0	-7	6	1	-2	.	.
O=C(Nc1ccc(Br)cc1)c1ccc2c(c1)OCO2	-6	-4	0	-12	0	-2	.	.
CCn1c(SCC(=O)Nc2oc(-c3ccccc3)c(-c3ccccc3)c2C#N)nnc1-c1ccco1	9	18*	-9	5	1	-11	10	-1
CCCN(CCC)S(=O)(=O)c1ccc(C(=O)Nc2nnc(CSC)o2)cc1	1	24*	1	7	-2	0	22*	-2
O=C(CN1C(=O)NC2(CCCC2)C1=O)N1CCN(c2ccccc2O)CC1	0	18*	3	1	-1	-3	-6	-3
CCCCCCOc1ccc(/C(C)=N/NC2=NCCN2)cc1[N+](=O)[O-]	3	20*	2	2	3	-1	9	2
C=CCOC(=O)C1=C[C@H](c2csc3ccccc23)C[C@H](OCc2ccc(CO)cc2)O1	-6	22*	-11	-6	3	-7	4	-2
Cc1nc(SC2CC(=O)N(c3ccccc3)C2=O)n[nH]1 (stereo unspecified)	1	21*	-4	3	-2	-6	-4	-7
CC[C@@H](C)[C@H](CNC)NC[C@@H](Cc1cccc2ccccc12)NCCc1cccc(C(F)(F)F)c1	5	25*	3	1	5	-1	-11	4
COc1ccc(-c2nc(-c3ccccn3)ncc2S(C)(=O)=O)cc1	-1	7	6	-1	0	-1	.	.
O=C(O)c1cccc(-n2cccc2/C=C\[N+](=O)[O-])c1	5	1	0	-7	-1	1	.	.
CCCCCC[N+](C)(C)CCSSCC[N+](C)(C)CCCCCC	-1	-6	2	-2	-1	1	.	.
CC(=O)N1c2ccc(S(=O)(=O)N3CCCCC3)cc2CC1C(=O)NCc1cccc(Cl)c1 (stereo unspecified)	6	-1	-5	4	-2	-1	.	.
CCC(=O)Nc1cccc(-n2nnnc2SCC(=O)NCc2ccco2)c1	7	4	17	1	3	3	.	.
NC(=O)c1ccc(NC(=O)CN2CCN(Cc3ccccc3)CC2)cc1	5	1	2	1	-2	-5	.	.
CN=C1NN=C(c2cc(C)n(-c3ccc(Cl)cc3)c2C)CS1	2	9	-2	-4	2	-1	.	.
N#Cc1c(-c2c(Cl)cccc2Cl)noc1/C=C/Nc1ccc(C(=O)O)cc1	9	5	7	3	6	-3	.	.
Cc1occc1C(=O)N(Cc1nc(-c2ccccc2)no1)C(C)C	2	-1	-9	2	1	1	.	.
c1ccc(Nc2nc(-c3ccccn3)cs2)cc1	9	50*	0	6	6	-1	46*	3
O=C1c2ccccc2C(O)(c2ccccc2)N1CCc1ccccc1 (stereo unspecified)	2	0	7	6	3	-2	.	.
CCCCCCCCCCOC(=O)Cn1c(COc2ccccc2C)[n+](C)c2ccccc21	2	44*	12	-3	6	3	16*	4
O=C(CSc1nc2ccc(NC(=O)CSc3nnnn3Cc3ccccc3)cc2s1)Nc1ccccc1	8	22*	-28	11	-1	-20	8	-7
COC(=O)CCC(=O)OC1(C)C(=O)C2=CN(Cc3ccccc3)C(c3ccc(OC)cc3)=CC2=C(Br)C1=O (stereo unspecified)	0	21*	0	7	10*	-1	9	28*
Cc1cc(C)c(NC(=O)CSc2nc3ccc(NC(=O)CSc4nnnn4Cc4ccccc4)cc3s2)c(C)c1	-20	20*	-49	-26	-2	-29	31*	-5
